Assay results as given in PubChem BioAssay (EPA / NIEHS).
Results filed as inconclusive are left out. Calls of active or inactive are those of the source. How the source made its calls: active means hit-call score of the fitted dose curve at least 0.9, where 1 is the maximum; inconclusive means response in the unintended direction; inactive means score below 0.9.

Assays:
[1] = ACEA_ER_AUC_viability: ACEA Biosciences xCELLigence Real-Time Cell Analysis on Estrogen Receptor Agonism for Viability (AID 2283782);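 further: continuous compound exposure with impedance area under curve over 80 h; hit means loss of impedance signal meaning reduced cell growth or viability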
Outline: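 T-47D; phenol red-free RPMI1640 + 10% CS-FBS; 8 conc., 1:4 serial, max 100 uM final, ≤0.5% DMSO; n = 2; continuous exposure; impedance monitored to 80 h post-dose; AUC vs DMSO.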

[2] = test system: frog Estrogen Receptor (ESR1), gene 398734; test: ATG_frER1_XSP1: Attagene TRANS-FACTORIAL Multi-Species (XSP1) HepG2 Assay for frog Estrogen Receptor (ESR1) (AID 2283777)
Outline: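 Human hepatoma HepG2 cells carried transiently transfected multiplexed Gal4-driven reporters and were exposed to test chemicals for 24 hours. Transcripts were quantified by fluorescent RT-PCR with capillary electrophoresis, referenced to DMSO.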

[3] = test system: zebrafish Estrogen Receptor (ESR2A), gene 317734; test: ATG_zfER2a_XSP1: Attagene TRANS-FACTORIAL Multi-Species (XSP1) HepG2 Assay for zebrafish Estrogen Receptor (ESR2A) (AID 2283778)
Outline: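 Cells were transfected, dosed for 24 h, then total RNA was isolated. After oligo(dT) reverse transcription, reporter sequences were amplified, FAM-labelled by primer extension, digested with HpaI and sized by capillary electrophoresis; DMSO served as baseline.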

[4] = molecular target: chicken Estrogen Receptor (ESR1), ESR1 (gene 396099) (UniProt P06212); test: ATG_chERa_XSP1: Attagene TRANS-FACTORIAL Multi-Species (XSP1) HepG2 Assay for chicken Estrogen Receptor (ESR1) (AID 2283779)
Outline: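 Human liver HepG2, transient MRTU transfection (NR-Gal4 chimeras, GAL4-UAS reporters); 24 h compound exposure; 3 nM 6-alpha-fluorotestosterone in medium. Total RNA → RT-PCR → 6-FAM primer extension → HpaI → CE. Positive direction vs DMSO baseline.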

[5] = molecular target: Estrogen receptor (Homo sapiens) (UniProt P03372); test: ATG_hERa_XSP1: Attagene TRANS-FACTORIAL Multi-Species (XSP1) HepG2 Assay for human Estrogen Receptor (ESR1) (AID 2283780)
Outline: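 HepG2 cells transiently transfected with GAL4-UAS reporter units and chimeric NR-Gal4 constructs; 24 h after dosing, reporter mRNA quantified by RT-PCR and capillary electrophoresis. Medium contained 3 nM 6-alpha-fluorotestosterone; activity fitted as gain-of-signal versus DMSO.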

[6] = STM_H9_NormalizedViability: Cytotoxicity Assessment at 120 hours in the Stemina devTOX quickPredict H9 human embryonic stem cell (hESC)-based Assay (AID 2283784)
Outline: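 Pluripotent H9 hESCs were exposed, with chemical and media replaced every 24 h. Viability was read by CellTiter-Fluor fluorescence, background-corrected and normalized to the 0.1% DMSO neutral control per plate. Loss of signal was fitted.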

[7] = molecular target: Estrogen receptor beta (Homo sapiens) (UniProt Q92731); test: ATG_hERb_XSP1: Attagene TRANS-FACTORIAL Multi-Species (XSP1) HepG2 Assay for human Estrogen Receptor (ESR2) (AID 2283788)
Outline: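 Measured endpoint is transcriptional gain of signal from a GAL4-UAS reporter controlled by chimeric ERβ in HepG2 liver cells. Exposure lasts 24 h alongside 3 nM 6-alpha-fluorotestosterone, with DMSO as negative control.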

[8] = ATG_M_06_XSP1: Attagene TRANS-FACTORIAL Multi-Species (XSP1) HepG2 Assay for M06 Transcription Factor (Internal Marker) (AID 2283790)
Outline: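 Transfected HepG2 multi-reporter system treated 24 h in the presence of 3 nM 6-alpha-fluorotestosterone. The M06 internal marker transcript was quantified by RT-PCR with capillary electrophoresis as a background control, and gain of signal was scored versus DMSO.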

[9] = ATG_M_61_XSP1: Attagene TRANS-FACTORIAL Multi-Species (XSP1) HepG2 Assay for M61 Transcription Factor (Internal Marker) (AID 2283797)
Outline: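 HepG2 cells transiently transfected with multiplexed GAL4-driven reporter units, dosed 24 h with 3 nM 6-alpha-fluorotestosterone present. Reporter mRNA quantified by RT-PCR, 6-FAM labelling, HpaI digestion and capillary electrophoresis; internal-marker background control, gain of signal versus DMSO.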

[10] = molecular target: Peroxisome proliferator-activated receptor gamma (Homo sapiens) (UniProt P37231); test: ATG_hPPARg_XSP1: Attagene TRANS-FACTORIAL Multi-Species (XSP1) HepG2 Assay for human Peroxisome Proliferator-activated Receptor gamma (PPARg) (AID 2283800)
Outline: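 HepG2 cells transiently transfected with GAL4-UAS reporter units carrying chimeric NR-Gal4 proteins; 3 nM 6-alpha-fluorotestosterone present. After 24 h dosing, reporter mRNA quantified by RT-PCR and capillary electrophoresis; gain of signal relative to DMSO.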

[11] = test system: zebrafish Peroxisome Proliferator-activated Receptor gamma (PPARg), gene 557037; test: ATG_zfPPARg_XSP1: Attagene TRANS-FACTORIAL Multi-Species (XSP1) HepG2 Assay for zebrafish Peroxisome Proliferator-activated Receptor gamma (PPARg) (AID 2283801)
Outline: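 HepG2 cells transiently transfected with GAL4-UAS reporter units including a zebrafish PPARg–GAL4 chimera, dosed 24 h with 3 nM 6-alpha-fluorotestosterone present. Reporter mRNA quantified by RT-PCR, FAM labelling, HpaI digestion and capillary electrophoresis; induction versus DMSO.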

[12] = molecular target: mouse Peroxisome Proliferator-activated Receptor gamma (PPARg), Pparg (gene 19016) (UniProt P37238); test: ATG_mPPARg_XSP1: Attagene TRANS-FACTORIAL Multi-Species (XSP1) HepG2 Assay for mouse Peroxisome Proliferator-activated Receptor gamma (PPARg) (AID 2283802)
Outline: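 HepG2 cells transiently transfected with GAL4-UAS reporter units driven by mouse PPARg–GAL4 chimera; 3 nM 6-alpha-fluorotestosterone present. After 24 h dosing, reporter mRNA quantified by RT-PCR, fluorescent labelling and capillary electrophoresis; gain of signal versus DMSO.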

[13] = molecular target: Nuclear receptor subfamily 1 group I member 2 (Mus musculus) (UniProt O54915); test: ATG_mPXR_XSP1: Attagene TRANS-FACTORIAL Multi-Species (XSP1) HepG2 Assay for mouse Pregnane X Receptor (PXR) (AID 2283803)
Outline: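 Transiently transfected HepG2 cells expressing a receptor-Gal4 chimera drive a GAL4-UAS reporter; 3 nM 6-alpha-fluorotestosterone included. Reporter mRNA read 24 h post-dose by RT-PCR and capillary electrophoresis; gain of signal relative to DMSO.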

[14] = molecular target: frog Thyroid hormone Receptor alpha (TRa), thra-a (gene 397942) (UniProt P15204); test: ATG_frTRa_XSP1: Attagene TRANS-FACTORIAL Multi-Species (XSP1) HepG2 Assay for frog Thyroid hormone Receptor alpha (TRa) (AID 2283804)
Outline: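 HepG2 cells transiently transfected with frog TRa-GAL4 chimeric reporter units, dosed 24 hr with 3 nM 6-alpha-fluorotestosterone present; reporter mRNA quantified by RT-PCR, fluorescent labelling and capillary electrophoresis, gain of signal versus DMSO.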

[15] = molecular target: human Thyroid hormone Receptor alpha (TRa), THRA (gene 7067) (UniProt P10827); test: ATG_hTRa_XSP1: Attagene TRANS-FACTORIAL Multi-Species (XSP1) HepG2 Assay for human Thyroid hormone Receptor alpha (TRa) (AID 2283805)
Outline: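 HepG2 cells transiently transfected with GAL4-UAS reporter units expressing chimeric NR-Gal4 proteins, dosed 24 hours with 3 nM 6-alpha-fluorotestosterone present. Reporter mRNA measured by RT-PCR and capillary electrophoresis; gain of signal fitted versus DMSO.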

[16] = test system: turtle Estrogen Receptor (ESR1), gene 101933533; test: ATG_trERa_XSP1: Attagene TRANS-FACTORIAL Multi-Species (XSP1) HepG2 Assay for turtle Estrogen Receptor (ESR1) (AID 2283781)
Outline: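 Activity was taken as gain of reporter transcript over DMSO controls. HepG2 cells carrying GAL4-UAS-driven reporters were exposed for 24 h before RNA was extracted and reporter sequences were measured by fluorescence after capillary separation.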

AR (gene 367) = AR (gene 367) (UniProt P10275); test: ACEA_AR_antagonist_80hr: ACEA Biosciences xCELLigence Real-Time Cell Analysis on Androgen Receptor Antagonism for Proliferation (AID 2283787);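 further: 22Rv1 human prostate cancer cells with growth followed by electrical impedance; hits lower the impedance growth signal relative to DMSO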
Outline: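 Growth-kinetic antagonist readout in 22Rv1 cells, taken 80 h after continuous compound exposure. Activity fitted as signal loss relative to DMSO negative control.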

[17] = molecular target: GAL4 Transcription Factor (Internal Marker), GAL4 (gene 855828) (UniProt P04386); test: ATG_GAL4_XSP1: Attagene TRANS-FACTORIAL Multi-Species (XSP1) HepG2 Assay for GAL4 Transcription Factor (Internal Marker) (AID 2283789)
Outline: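 HepG2 cells transiently transfected with multiplexed GAL4-UAS reporter units were exposed for 24 h with 3 nM 6-alpha-fluorotestosterone present. Reporter mRNA was quantified by RT-PCR, FAM labelling, HpaI digestion and capillary electrophoresis; background-control readout, gain-of-signal versus DMSO.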

[18] = ATG_M_32_XSP1: Attagene TRANS-FACTORIAL Multi-Species (XSP1) HepG2 Assay for M32 Transcription Factor (Internal Marker) (AID 2283799)
Outline: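 HepG2 cells transiently transfected with multi-species TRANS reporter units, dosed 24 h with 3 nM 6-alpha-fluorotestosterone present. Internal-marker reporter mRNA quantified by RT-PCR and capillary electrophoresis; positive-direction fit versus DMSO.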

human Thyroid hormone Receptor alpha (TRa), THRA (gene 7067), sequence (P10827 whole entry, looked up, the tested form may be a part): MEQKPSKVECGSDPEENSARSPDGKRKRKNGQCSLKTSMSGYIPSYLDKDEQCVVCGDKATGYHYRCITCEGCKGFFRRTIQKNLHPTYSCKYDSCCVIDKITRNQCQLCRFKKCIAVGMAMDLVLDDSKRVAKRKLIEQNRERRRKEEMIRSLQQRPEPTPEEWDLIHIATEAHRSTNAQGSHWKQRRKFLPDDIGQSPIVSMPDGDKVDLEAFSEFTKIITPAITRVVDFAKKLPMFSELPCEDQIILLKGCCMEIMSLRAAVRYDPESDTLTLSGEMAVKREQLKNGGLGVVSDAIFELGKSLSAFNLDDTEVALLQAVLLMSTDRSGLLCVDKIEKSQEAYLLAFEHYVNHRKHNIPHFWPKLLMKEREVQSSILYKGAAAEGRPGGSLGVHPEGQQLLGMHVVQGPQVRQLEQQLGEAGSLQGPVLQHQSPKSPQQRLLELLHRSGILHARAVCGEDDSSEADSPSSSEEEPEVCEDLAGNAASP
Peroxisome proliferator-activated receptor gamma (Homo sapiens), sequence (P37231 whole entry, looked up, the tested form may be a part): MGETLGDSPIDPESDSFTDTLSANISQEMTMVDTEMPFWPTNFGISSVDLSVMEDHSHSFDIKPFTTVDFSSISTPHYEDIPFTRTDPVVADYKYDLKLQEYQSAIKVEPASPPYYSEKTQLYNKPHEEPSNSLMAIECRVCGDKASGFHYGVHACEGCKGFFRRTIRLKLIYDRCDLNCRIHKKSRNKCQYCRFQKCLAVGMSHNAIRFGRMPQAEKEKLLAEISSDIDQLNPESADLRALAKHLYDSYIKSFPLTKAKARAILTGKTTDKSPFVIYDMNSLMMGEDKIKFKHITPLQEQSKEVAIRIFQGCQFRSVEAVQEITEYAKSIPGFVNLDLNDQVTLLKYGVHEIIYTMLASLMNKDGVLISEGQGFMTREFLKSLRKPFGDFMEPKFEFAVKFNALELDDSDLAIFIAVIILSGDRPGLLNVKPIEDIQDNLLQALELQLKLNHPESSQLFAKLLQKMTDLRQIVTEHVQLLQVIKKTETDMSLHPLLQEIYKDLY
mouse Peroxisome Proliferator-activated Receptor gamma (PPARg), Pparg (gene 19016), sequence (P37238 whole entry, looked up, the tested form may be a part): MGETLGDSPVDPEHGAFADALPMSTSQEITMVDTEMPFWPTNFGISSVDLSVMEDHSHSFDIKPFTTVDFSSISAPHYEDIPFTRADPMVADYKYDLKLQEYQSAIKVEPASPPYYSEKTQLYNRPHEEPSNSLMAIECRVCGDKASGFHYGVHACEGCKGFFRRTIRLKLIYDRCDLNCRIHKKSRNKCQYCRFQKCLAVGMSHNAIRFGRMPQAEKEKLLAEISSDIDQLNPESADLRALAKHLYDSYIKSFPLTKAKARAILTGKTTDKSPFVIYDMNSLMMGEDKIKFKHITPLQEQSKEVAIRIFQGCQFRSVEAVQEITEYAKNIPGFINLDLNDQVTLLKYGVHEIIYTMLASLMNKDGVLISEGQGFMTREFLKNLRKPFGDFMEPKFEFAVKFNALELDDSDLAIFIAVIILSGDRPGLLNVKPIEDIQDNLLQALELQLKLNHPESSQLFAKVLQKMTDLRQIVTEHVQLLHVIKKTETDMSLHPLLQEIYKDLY
Estrogen receptor beta (Homo sapiens), sequence (Q92731 whole entry, looked up, the tested form may be a part): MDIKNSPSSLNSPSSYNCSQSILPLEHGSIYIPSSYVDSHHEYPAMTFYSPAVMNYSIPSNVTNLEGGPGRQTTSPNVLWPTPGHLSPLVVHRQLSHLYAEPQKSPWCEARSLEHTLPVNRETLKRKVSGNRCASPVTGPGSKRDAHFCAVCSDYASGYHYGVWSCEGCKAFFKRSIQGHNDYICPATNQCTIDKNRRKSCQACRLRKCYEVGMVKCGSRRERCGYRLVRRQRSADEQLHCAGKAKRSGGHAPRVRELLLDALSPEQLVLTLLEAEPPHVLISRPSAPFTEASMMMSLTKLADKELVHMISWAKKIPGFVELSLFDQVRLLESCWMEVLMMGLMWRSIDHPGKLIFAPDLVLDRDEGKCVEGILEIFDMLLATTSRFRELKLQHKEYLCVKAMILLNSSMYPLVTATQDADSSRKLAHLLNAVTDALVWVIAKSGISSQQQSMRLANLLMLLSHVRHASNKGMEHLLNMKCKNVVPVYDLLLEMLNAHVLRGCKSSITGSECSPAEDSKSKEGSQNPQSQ
frog Thyroid hormone Receptor alpha (TRa), thra-a (gene 397942), sequence (P15204 whole entry, looked up, the tested form may be a part): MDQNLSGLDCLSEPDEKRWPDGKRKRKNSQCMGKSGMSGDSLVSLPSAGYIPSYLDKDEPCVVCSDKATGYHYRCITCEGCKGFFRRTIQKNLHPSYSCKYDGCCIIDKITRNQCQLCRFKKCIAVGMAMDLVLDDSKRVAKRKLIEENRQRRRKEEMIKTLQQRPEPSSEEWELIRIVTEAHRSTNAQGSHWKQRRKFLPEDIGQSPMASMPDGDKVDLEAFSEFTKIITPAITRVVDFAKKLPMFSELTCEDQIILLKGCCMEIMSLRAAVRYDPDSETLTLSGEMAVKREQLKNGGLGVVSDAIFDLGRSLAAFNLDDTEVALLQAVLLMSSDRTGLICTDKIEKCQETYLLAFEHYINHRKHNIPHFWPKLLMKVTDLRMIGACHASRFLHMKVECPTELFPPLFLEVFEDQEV
Estrogen receptor (Homo sapiens), sequence (P03372 whole entry, looked up, the tested form may be a part): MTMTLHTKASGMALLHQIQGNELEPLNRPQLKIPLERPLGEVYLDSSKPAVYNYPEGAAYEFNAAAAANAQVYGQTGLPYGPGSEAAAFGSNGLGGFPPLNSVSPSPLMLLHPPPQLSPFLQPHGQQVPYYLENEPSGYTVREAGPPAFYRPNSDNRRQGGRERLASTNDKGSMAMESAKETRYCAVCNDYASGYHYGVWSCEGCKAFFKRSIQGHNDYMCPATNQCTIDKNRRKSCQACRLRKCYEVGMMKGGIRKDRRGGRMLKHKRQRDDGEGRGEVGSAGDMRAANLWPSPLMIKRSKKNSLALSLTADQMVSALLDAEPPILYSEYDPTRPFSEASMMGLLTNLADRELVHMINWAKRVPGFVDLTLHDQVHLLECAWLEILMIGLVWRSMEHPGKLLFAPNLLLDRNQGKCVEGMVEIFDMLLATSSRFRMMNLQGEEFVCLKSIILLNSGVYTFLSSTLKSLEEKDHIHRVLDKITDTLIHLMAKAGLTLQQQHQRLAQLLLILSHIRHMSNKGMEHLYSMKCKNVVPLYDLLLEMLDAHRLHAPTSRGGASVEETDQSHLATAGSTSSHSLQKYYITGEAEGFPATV
chicken Estrogen Receptor (ESR1), ESR1 (gene 396099), sequence (P06212 whole entry, looked up, the tested form may be a part): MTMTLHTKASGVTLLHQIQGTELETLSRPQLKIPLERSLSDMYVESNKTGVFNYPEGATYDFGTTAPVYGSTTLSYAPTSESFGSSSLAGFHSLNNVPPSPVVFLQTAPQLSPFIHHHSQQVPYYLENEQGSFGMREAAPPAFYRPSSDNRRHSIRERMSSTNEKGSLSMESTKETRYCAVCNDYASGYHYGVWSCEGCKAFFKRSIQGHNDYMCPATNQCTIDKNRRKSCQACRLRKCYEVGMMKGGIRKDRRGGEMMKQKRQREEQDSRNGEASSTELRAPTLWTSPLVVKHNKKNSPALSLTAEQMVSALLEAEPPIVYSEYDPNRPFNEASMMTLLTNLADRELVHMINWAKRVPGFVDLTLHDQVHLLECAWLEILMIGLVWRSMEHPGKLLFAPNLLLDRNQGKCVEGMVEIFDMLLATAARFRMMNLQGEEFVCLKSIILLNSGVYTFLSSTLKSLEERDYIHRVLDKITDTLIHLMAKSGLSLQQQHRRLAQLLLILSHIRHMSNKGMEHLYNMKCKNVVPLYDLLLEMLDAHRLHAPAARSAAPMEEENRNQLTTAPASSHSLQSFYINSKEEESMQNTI
Nuclear receptor subfamily 1 group I member 2 (Mus musculus), sequence (O54915 whole entry, looked up, the tested form may be a part): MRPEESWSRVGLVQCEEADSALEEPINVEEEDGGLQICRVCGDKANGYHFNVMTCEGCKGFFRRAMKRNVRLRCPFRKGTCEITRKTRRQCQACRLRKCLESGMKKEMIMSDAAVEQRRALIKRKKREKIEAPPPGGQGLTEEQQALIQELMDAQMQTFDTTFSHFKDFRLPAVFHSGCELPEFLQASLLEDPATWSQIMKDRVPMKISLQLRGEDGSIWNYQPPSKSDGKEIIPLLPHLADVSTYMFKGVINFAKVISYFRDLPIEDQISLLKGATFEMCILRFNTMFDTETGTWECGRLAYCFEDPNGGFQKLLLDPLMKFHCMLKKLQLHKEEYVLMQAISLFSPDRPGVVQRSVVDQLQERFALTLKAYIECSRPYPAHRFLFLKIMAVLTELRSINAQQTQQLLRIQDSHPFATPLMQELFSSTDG
GAL4 Transcription Factor (Internal Marker), GAL4 (gene 855828), sequence (P04386 whole entry, looked up, the tested form may be a part): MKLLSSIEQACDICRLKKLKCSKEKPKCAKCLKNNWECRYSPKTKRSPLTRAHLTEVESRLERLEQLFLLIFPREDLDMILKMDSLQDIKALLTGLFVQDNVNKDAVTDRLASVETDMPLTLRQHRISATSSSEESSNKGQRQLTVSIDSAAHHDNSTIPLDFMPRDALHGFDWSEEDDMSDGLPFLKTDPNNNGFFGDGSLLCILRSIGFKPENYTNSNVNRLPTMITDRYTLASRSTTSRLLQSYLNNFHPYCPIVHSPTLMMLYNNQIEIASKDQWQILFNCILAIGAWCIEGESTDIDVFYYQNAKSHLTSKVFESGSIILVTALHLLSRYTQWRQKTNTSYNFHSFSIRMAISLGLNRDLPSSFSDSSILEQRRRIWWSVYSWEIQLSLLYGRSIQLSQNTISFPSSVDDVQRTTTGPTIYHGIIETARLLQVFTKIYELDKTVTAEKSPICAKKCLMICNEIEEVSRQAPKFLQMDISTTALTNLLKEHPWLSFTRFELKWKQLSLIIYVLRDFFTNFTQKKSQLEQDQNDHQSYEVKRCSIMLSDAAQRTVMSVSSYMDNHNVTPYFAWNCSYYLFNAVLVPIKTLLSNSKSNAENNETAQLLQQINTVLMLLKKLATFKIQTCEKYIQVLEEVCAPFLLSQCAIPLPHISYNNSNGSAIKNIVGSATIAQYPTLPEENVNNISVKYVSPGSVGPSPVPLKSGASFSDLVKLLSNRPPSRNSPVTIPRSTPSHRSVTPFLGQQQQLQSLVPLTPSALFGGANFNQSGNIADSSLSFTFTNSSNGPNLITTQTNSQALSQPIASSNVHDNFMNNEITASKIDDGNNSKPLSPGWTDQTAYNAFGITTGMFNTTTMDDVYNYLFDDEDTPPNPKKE

With `OCc1c[nH]c2ccccc12` the AC50 [1] was 87 µM (active).
With `O=C(O)c1ccc2c(c1)nc(C(=O)NC1CCN(C3CC3)CC1)n2Cc1cc(-c2ccc(Cl)s2)on1` the outcome [1] was “inactive”.
In the case of `CCCCN1C(=O)[C@@H]([C@H](O)C2CCCCC2)NC(=O)C12CCN(Cc1ccc(Oc3ccc(C(=O)O)cc3)cc1)CC2`, the AC50 [1] is reported as 64.6 µM (active).
In the case of `CCOC(N)=O`, the outcome [1] is reported as “inactive”.
With `CC(C)C(=O)Nc1ccc([N+](=O)[O-])c(C(F)(F)F)c1` the outcome [2] was “inactive”, the outcome [3] was “inactive” and the outcome [4] was “inactive”. For the same compound, the outcome [5] was “inactive”, the AC50 [6] was 65.6 µM (active) and the outcome [7] was “inactive”. The outcome [8] was “inactive”, the outcome [9] was “inactive” and the AC50 [10] was 21.9 µM (active). The outcome [11] was “inactive”, the AC50 [12] was 27.1 µM (active) and the AC50 [13] was 27.4 µM (active). For the same compound, the AC50 [14] was 63.9 µM (active) and the AC50 [15] was 29 µM (active).
In the case of `O=C(O)c1cccc(C[C@@H]2COc3ccc(OCc4nc5cc(F)ccc5s4)cc3[C@@H]2O)c1`, the outcome [1] is reported as “inactive”.
With `S=P(N1CC1)(N1CC1)N1CC1` the AC50 [1] was 69 µM (active).
For `OC[C@H]1O[C@@](CO)(O[C@H]2O[C@H](CO)[C@@H](O)[C@H](O)[C@H]2O)[C@@H](O)[C@@H]1O`, the outcome [1] was “inactive”.
For `C[C@@H](Oc1ccc(CNC(=O)c2cccnc2Oc2ccc3c(c2)OCO3)c(F)c1)C(=O)O`, the outcome [1] was “inactive”.
In the case of `O=S(=O)(O)CCC(F)(F)C(F)(F)C(F)(F)C(F)(F)C(F)(F)C(F)(F)F`, the outcome [1] is reported as “inactive”.
In the case of `O=C(Cl)C(F)(F)C(F)(F)C(F)(F)C(=O)Cl`, the outcome [1] is reported as “inactive”.
For `NCC(F)(F)C(F)(F)C(F)(F)C(F)(F)F`, the outcome [1] was “inactive”.
In the case of `OCCC(F)(F)C(F)(F)C(F)(F)C(F)(F)F`, the outcome [1] is reported as “inactive”.
In the case of `CCc1ccc(O)c(C(C)(C)C)c1`, the AC50 [1] is reported as 25.5 µM (active).
For `FC(F)C(F)(F)COCC1CO1` (stereo not given), the outcome [1] was “inactive”.
For `CCCc1ccccc1`, the outcome [1] was “inactive”.
In the case of `NC(=O)NN=Cc1ccc([N+](=O)[O-])o1`, the outcome [1] is reported as “inactive”.
With `FC(F)=C(F)C(F)(F)C(F)(F)C(F)(F)C(F)(F)C(F)(F)C(F)(F)F` the outcome [1] was “inactive”.
With `OC(O)(C(F)C(O)(O)C(F)(F)F)C(F)(F)F` the AC50 [1] was 75 µM (active).
With `C=CCc1cc(S(=O)(=O)c2ccc(O)c(CC=C)c2)ccc1O` the AC50 [4] was 1.19 µM (active), the AC50 [5] was 1.36 µM (active) and the AC50 [16] was 1 µM (active). The AC50 [1] was 76.7 µM (active), the AC50 (AR (gene 367)) was 26.2 µM (active) and the outcome [7] was “inactive”. For the same compound, the outcome [17] was “inactive”, the outcome [8] was “inactive” and the outcome [9] was “inactive”. For the same compound, the outcome [18] was “inactive”, the AC50 [10] was 4.14 µM (active) and the outcome [11] was “inactive”. The AC50 [12] was 3.63 µM (active), the outcome [14] was “inactive” and the outcome [15] was “inactive”.
In the case of `Cn1c(=O)c2[nH]cnc2n(C)c1=O`, the outcome [1] is reported as “inactive”.
With `OC[C@H]1O[C@@H]2O[C@H]3[C@H](O)[C@@H](O)[C@@H](O[C@H]4[C@H](O)[C@@H](O)[C@@H](O[C@H]5[C@H](O)[C@@H](O)[C@@H](O[C@H]6[C@H](O)[C@@H](O)[C@@H](O[C@H]7[C@H](O)[C@@H](O)[C@@H](O[C@H]1[C@H](O)[C@H]2O)O[C@@H]7CO)O[C@@H]6CO)O[C@@H]5CO)O[C@@H]4CO)O[C@@H]3CO` the outcome [1] was “inactive”.
With `O=C(N[C@H](CO)[C@H](O)c1ccc([N+](=O)[O-])cc1)C(Cl)Cl` the AC50 [1] was 73.2 µM (active).
